Compound activity as filed in PubChem.
This is a sample that favours compounds with a hit; in the whole collection about 8% have one here.
Gal4-VP16 FLuc: Gal4-VP16 reporter inhibition counter-screen. Drosophila S2 Gal4-VP16 UAS-luciferase, luminescence, 20 h. Potency, µM (titrated, usually from 53.6 µM), usual class: inhibitors. hit rate 3.5% among 310,000;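 note: Gal4-VP16 expression switched on by copper sulfate through the metallothionein promoter; nearly all actives have a fitted effect of over 50% in size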
RORg inh: blocks mouse ROR gamma transcriptional activity. P51450. Drosophila S2 Gal4-RORgamma UAS-luciferase reporter, 20 h. Potency, µM (doses to about 53.6 µM), hits mostly inhibitors. hit rate 5.4% among 310,000. AID 2551; note: nearly all actives have a fitted effect of over 60% in size
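A Gal4/UAS one-hybrid system in insect cells: metallothionein-promoter Gal4–ROR gamma fusion plus Photinus luciferase reporter. Copper sulfate 700 uM final, 20 hr ambient incubation, luminescent detection after 10 min with reagent.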
ELG1 repair inh: inhibitors of ELG1-dependent DNA repair in HEK293T cells | HEK293T ELG1-luciferase reporter, luminescence, 16 h; DNA damage induced by 5-fluorouridine | Potency, µM (doses to about 46.1 µM), actives largely listed as inhibitors | hit rate 2.3% among 330,000; note: nearly all actives have a fitted effect of over 55% in size
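HEK293T cells expressing luciferase-tagged ELG1 (2,000/well) received 5-Fluorouridine plus compound or DMSO for 16 hr at 37 °C. Luciferase was read by ONE-Glo luminescence after 30 min at room temperature.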
TSHR antagonist: antagonists of human thyroid stimulating hormone receptor | P16473 | activity change, negative = inhibition, % at 11.5 µM | hit rate 0.2% among 330,000 | AID 504810 | TSHR-expressing cells, TSH-stimulated cAMP HTRF, 2 h; stronger effect = lower value;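 active = activity change below a set negative limit, meaning inhibition stronger than a set level, cut at about -70% in these data; inconclusive = activity change between two set negative limits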
Target sequence (P16473 whole entry, looked up): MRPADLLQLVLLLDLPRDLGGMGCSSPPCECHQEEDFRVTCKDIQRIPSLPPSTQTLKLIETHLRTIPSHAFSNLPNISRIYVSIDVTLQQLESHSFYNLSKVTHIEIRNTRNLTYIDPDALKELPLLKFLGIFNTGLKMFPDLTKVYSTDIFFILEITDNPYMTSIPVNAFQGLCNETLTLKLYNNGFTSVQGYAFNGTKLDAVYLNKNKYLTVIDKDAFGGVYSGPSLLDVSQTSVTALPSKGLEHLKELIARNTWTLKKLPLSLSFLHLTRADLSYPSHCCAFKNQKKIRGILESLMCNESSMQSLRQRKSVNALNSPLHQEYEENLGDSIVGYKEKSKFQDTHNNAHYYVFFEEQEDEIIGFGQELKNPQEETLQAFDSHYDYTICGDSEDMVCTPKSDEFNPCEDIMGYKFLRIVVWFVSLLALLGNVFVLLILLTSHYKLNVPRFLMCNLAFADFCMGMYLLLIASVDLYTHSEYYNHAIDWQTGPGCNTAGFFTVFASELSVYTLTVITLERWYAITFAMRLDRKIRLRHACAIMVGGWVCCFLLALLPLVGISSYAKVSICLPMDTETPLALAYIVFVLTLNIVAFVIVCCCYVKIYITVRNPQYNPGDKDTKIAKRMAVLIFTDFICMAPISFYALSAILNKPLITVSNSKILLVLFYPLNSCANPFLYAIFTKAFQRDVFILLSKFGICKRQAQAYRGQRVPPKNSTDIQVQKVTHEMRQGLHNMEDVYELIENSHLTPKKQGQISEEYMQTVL
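Antagonism was scored as loss of TSH-driven cAMP in TSHR cells, stimulated with 4nM TSH (EC80) for 2 hours at 37 deg C and detected by homogeneous HTRF competition immunoassay.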
Coupling enz: inhibits coupling enzyme system, counter-screen for aldolase hits. hit rate 0.67% among 290,000. activity change, negative = inhibition, % at 58.2 µM, hits read low. coupling enzyme system counterscreen, AmpLite Red fluorescence; in the data active = activity change below about -30%
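Final compound at 57.5 uM, incubated 10 min at RT with coupling enzyme reagent (glyceraldehyde-3-phosphate), then 20 min with substrate and AmpLite Red detection. Fluorescence read at 525/598 nm; tests interference with the coupling assay, not aldolase inhibition.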
Large screens that a line does not name were inactive. Unless noted, calls come from the whole dose curve; as a rule, active = well fitted curve in the direction sought with a large enough effect; inconclusive = small, poorly fitted or top-dose-only effect, or another doubt; inactive = no such curve, though single readings can be large; an effect the other way counts as inactive or inconclusive.

c1ccc(CCn2cnc3ccccc32)cc1	Gal4-VP16 FLuc inconclusive, RORg inh 13µM, ELG1 repair inh inconclusive
O=C1CN(C(=O)c2c(F)cccc2F)C(c2ccccc2)c2cc(Br)ccc2N1 (stereo not given)	Gal4-VP16 FLuc inconclusive, RORg inh inconclusive
O=C(N/N=C/c1ccc(-c2ccc([N+](=O)[O-])cc2)o1)[C@H]1C[C@@H]1c1ccccc1	none
CCNC(=S)N/N=C/c1c(C)nn(-c2cccc(Cl)c2)c1Cl	Gal4-VP16 FLuc 3.5µM, RORg inh 1.4µM
Cc1nn(-c2ccccc2)c(N2CCCC2)c1/C=N/O	none
Cc1nn(C2CCS(=O)(=O)C2)c2nc(C3CC3)cc(C(=O)Nc3cccc(C#N)c3)c12 (stereo not given)	none (no result: Gal4-VP16 FLuc, RORg inh, Coupling enz)
CC(C)C[C@H](NC(=O)c1[nH]cnc1C(=O)Nc1ccccc1)C(=O)OC(C)(C)C	Gal4-VP16 FLuc 8.9µM, RORg inh 5µM, ELG1 repair inh inconclusive
CCOc1ccccc1-c1nnc2n1N=C(c1cc(OC)ccc1OC)CS2	none (no result: ELG1 repair inh, TSHR antagonist)
CCOC(=O)c1c(NC(=O)c2cccnc2)sc(C(C)=O)c1C	none
CC(C)CNC(=O)c1cccc(Cn2cc(Cl)cn2)c1	none
Cc1c(N2C(=O)CSC2c2ccc(F)cc2)c(=O)n(-c2ccccc2)n1C (stereo not given)	none
CCOC(=O)C1CCN(c2cc3c(cc2NC(=O)c2ccc(OC)c(OC)c2)n(C)c(=O)n3C)CC1	ELG1 repair inh 1.64µM
Cc1ccc(C)c(S(=O)(=O)N2CCCOC2CNC(=O)C(=O)NC2CCCC2)c1 (stereo not given)	none (no result: Coupling enz)
c1ccc2c(c1)CCN2CCN1CCc2ccccc21	none
Cc1nc(C)c(C(=O)Nc2ncc([N+](=O)[O-])s2)o1	Gal4-VP16 FLuc inconclusive, RORg inh 7.9µM, ELG1 repair inh inconclusive
COc1ccc(CN(C)Cc2nc(Cc3cccc(F)c3)no2)c2cccnc12	Gal4-VP16 FLuc 7.08µM, RORg inh inconclusive, ELG1 repair inh inconclusive
CC1(C(=O)N2CCN(C(=O)c3ccco3)CC2)CC1(Br)Br (stereo not given)	none (no result: Coupling enz)
COc1cc2nc(SCc3ccc(C(F)(F)F)cc3)n(Cc3cccs3)c(=N)c2cc1OC	Gal4-VP16 FLuc inconclusive
CCCCC(=O)Nc1sc2c(c1-c1nc3ccccc3s1)CCN(C(C)=O)C2	Gal4-VP16 FLuc inconclusive, RORg inh inconclusive, ELG1 repair inh 18µM
CC1CCN(C(=O)c2cc(Cl)ccc2NC(=O)c2ccco2)CC1	none
Cc1ccc(OCC(=O)N2CCC(C)CC2)c([N+](=O)[O-])n1	none (no result: Gal4-VP16 FLuc, RORg inh, Coupling enz)
CN1C2CCCC1CC(NC(=O)c1nn(C)c3ccccc13)C2 (stereo not given)	none (no result: Gal4-VP16 FLuc, RORg inh, ELG1 repair inh, Coupling enz)
S=C(NCc1ccccn1)Nc1ccccc1	Gal4-VP16 FLuc inconclusive, RORg inh 14µM, ELG1 repair inh inconclusive
Cc1ccc(/C=C2/Sc3ccccc3N(CC(=O)NCC3CCCO3)C2=O)cc1 (stereo not given)	none (no result: Coupling enz)
Cc1cc2nc3c(=O)[nH]c(=O)nc-3n(C[C@H](O)[C@H](O)[C@H](O)COP(=O)(O)OP(=O)(O)OC[C@H]3O[C@@H](n4cnc5c(N)ncnc54)[C@H](O)[C@@H]3O)c2cc1C	none (no result: ELG1 repair inh, TSHR antagonist, Coupling enz)
CC(C)NC(=O)N1CC2(CCN(C(=O)c3cccn3C)CC2)C1	none (no result: ELG1 repair inh, TSHR antagonist)
O=C1C=C(c2ccccc2Oc2ccccc2)C[C@@H](c2ccc3c(c2)OCO3)C1	ELG1 repair inh 6.5µM (no result: Gal4-VP16 FLuc, RORg inh, Coupling enz)
Cc1ccccc1OCC(O)CN1CCN(CCN2C(=O)c3cccc4cccc(c34)C2=O)CC1 (stereo not given)	ELG1 repair inh 23.1µM
O=C(Nc1cccc(O)c1)c1noc2c1CCCCC2	Gal4-VP16 FLuc 3.5µM, RORg inh 11µM, ELG1 repair inh inconclusive
CCC(C)[C@@H](NC(=O)OC(C)(C)C)c1nnc(S(=O)(=O)Cc2cccc(C)c2)o1 (stereo not given in full)	Gal4-VP16 FLuc 5µM, RORg inh 3.2µM, ELG1 repair inh inconclusive, TSHR antagonist -72
COc1ccc(CCCNC(=O)C2CCC(=O)N(CC3CCCCC3)C2)cc1 (stereo not given)	none (no result: Coupling enz)
N#C/C(=C\c1cn(Cc2ccccc2)c2ccccc12)C(=O)NCc1ccco1	none
COc1ccccc1C(=O)NC(=O)COC(=O)c1ccc([N+](=O)[O-])cc1Cl	none (no result: Gal4-VP16 FLuc, RORg inh, Coupling enz)
O=C(N/N=C/c1ccccn1)c1ccco1	none
CSc1ccc(/C=C/C(=O)c2ccc(O)cc2)cc1	Gal4-VP16 FLuc 1.1µM, RORg inh 0.5µM, ELG1 repair inh inconclusive
O=c1c(Cl)c(Cl)cnn1Cc1ccccc1Cl	Gal4-VP16 FLuc inconclusive, RORg inh 1.12µM, ELG1 repair inh 10.3µM
O=C(Nc1ccc(S(=O)(=O)NC2=NCCCCC2)cc1)c1ccc(Cl)cc1Cl	none (no result: Gal4-VP16 FLuc, RORg inh, Coupling enz)
OCC[C@H]1C[C@H](O)[C@@H](O)[C@]2(Cc3ccccc3CCO2)O1	none (no result: Gal4-VP16 FLuc, RORg inh, Coupling enz)
Cc1ccc2nc(-c3cccc(S(=O)(=O)N4CC(C)OC(C)C4)c3)cn2c1 (stereo not given)	none
Cc1ccc(C(C)C)c(OCC(=O)NNCC(=O)Nc2cccc(F)c2)c1	none (no result: Gal4-VP16 FLuc, RORg inh, TSHR antagonist, Coupling enz)
Cc1cc(C(=O)N/N=C/c2cc(Br)cc(Br)c2OC(=O)c2cccc(F)c2)n[nH]1	RORg inh 3.5µM, ELG1 repair inh inconclusive
CCOCCCNC(=S)NCCCNc1nc2c(C)c(C)ccc2cc1C#N	Gal4-VP16 FLuc inconclusive, RORg inh 11µM, ELG1 repair inh inconclusive
COc1ccc(C2=Nn3c(nnc3-c3cccc(OC)c3OC)SC2)c(OC)c1	Gal4-VP16 FLuc 18µM, RORg inh inconclusive (no result: ELG1 repair inh, TSHR antagonist)
N#Cc1ccc(C(=O)Nc2nnc(-c3ccccn3)o2)cc1	Gal4-VP16 FLuc 0.891µM, RORg inh 1.26µM, ELG1 repair inh inconclusive
Cc1ccc(NC(=O)CC2SC3=NCCN3C2=O)cc1 (stereo not given)	Gal4-VP16 FLuc 11.2µM, RORg inh inconclusive
COc1cccc(CNC(=O)Cn2nc(C)c3c(C)n(-c4ccc(C)cc4)nc3c2=O)c1OC	none
Nc1ccc(-c2nc3cc(N)ccc3s2)cc1	Gal4-VP16 FLuc inconclusive, RORg inh 7.9µM, ELG1 repair inh inconclusive
Cc1cc(Br)ccc1NC(=O)CN1C(=S)NC(C)(C)CC1C (stereo not given)	none
Cc1onc(-c2ccccc2Cl)c1C(=O)NCc1cccnc1	none
Cc1ccc(C)c(S(=O)(=O)Nc2ccc3scnc3c2)c1	Gal4-VP16 FLuc inconclusive, RORg inh inconclusive, TSHR antagonist inconclusive, Coupling enz -45
Cc1cc(NC(=O)CC(C)C)c(=O)n(Cc2c(F)cccc2Cl)c1	none
O=C(NC1CC2CCCC(C1)N2C(=O)Nc1ccccc1)C1CC1 (stereo not given)	none
CCOc1ccc(/C=N/NC(=O)c2[nH]ncc2Br)c(O)c1	Gal4-VP16 FLuc 11µM, RORg inh 3.5µM, ELG1 repair inh inconclusive
O=C(CCCc1ccc(-c2ccccc2F)cc1)Nc1ccc(O)cc1	Gal4-VP16 FLuc 4.47µM, RORg inh 1.58µM (no result: ELG1 repair inh, TSHR antagonist)
CC12CCC=CC1C(c1cccc([N+](=O)[O-])c1)N(Cc1ccccc1)C2=O (stereo not given)	RORg inh inconclusive (no result: ELG1 repair inh, TSHR antagonist)
Cn1c(NC(=O)c2cccs2)cc(=O)n(C)c1=O	none
CCN1C(=O)/C(=C/c2ccc(C)s2)NC1=S	Gal4-VP16 FLuc inconclusive, RORg inh 18µM
CNc1snc(C)c1C(=O)OC(C)C(=O)NCc1ccccc1 (stereo not given)	none (no result: Gal4-VP16 FLuc, RORg inh, Coupling enz)
C=CCc1ccccc1OCC(=O)N/N=C/c1ccc(OC(C)=O)cc1OC(C)=O	Gal4-VP16 FLuc inconclusive, RORg inh 7.08µM, ELG1 repair inh inconclusive
